88 molecules from PubChem BioAssay AID485317 (Broad Institute, 2010) can be followed below.

Values joined by “and” are separate entries in the source; they are usually repeats but may differ in a detail not shown here. Equal values may be shown once. Among all 290,000 compounds or so, about 11,000 (3.8%) were called active.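 Rule for the calls: active = mean replicate inhibition above about 79%, with every replicate also reaching it (limit read from the data); inconclusive = only one of the two criteria met; inactive = mean below limit and not every replicate reaching it.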 What follows is part of a selection rich in actives, with near analogues and random picks from the rest. A structure can be active in one record and inactive in another.

For this experiment, the target named is FAD-linked sulfhydryl oxidase ALR (Homo sapiens) (UniProt P55789). Nature of the experiment: ALR-catalysed DTT oxidation blockers – biochemical, H2O2 detection, HRP-luminol luminescence, single point, primary screen (AID 485317). The note with it: purified ALR, stronger effect = higher value, concentration not given here.
Sequence of FAD-linked sulfhydryl oxidase ALR (Homo sapiens) (P55789 whole entry, looked up): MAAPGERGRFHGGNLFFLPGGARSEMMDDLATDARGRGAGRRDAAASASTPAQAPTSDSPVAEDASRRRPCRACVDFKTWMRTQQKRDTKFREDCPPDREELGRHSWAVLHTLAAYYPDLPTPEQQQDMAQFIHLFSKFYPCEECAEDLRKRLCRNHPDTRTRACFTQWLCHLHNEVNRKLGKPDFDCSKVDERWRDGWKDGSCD
With `COc1ccc(S(=O)(=O)N2CCN(CC(=O)NCC3(N4CCOCC4)CCCCC3)CC2)cc1`, the inhibition – broadly, the relative decrease from the control value, in per cent – is -0.676% (inactive).
As for `COc1cc(/C=N/Nc2nc3ccccc3s2)ccc1O`, the figure is 46.3% (inactive); as for `CCn1c(-c2ccncc2)n[nH]c1=S`, 65.5% (inactive).
As for `Cc1cc(N/N=C/c2ccccc2F)c2ccccc2n1`, the figure is 98.4% (active); as for `O=C(Cn1nc(Cc2cccnc2)c2ccccc2c1=O)NCC1COc2ccccc2O1` (stereo not drawn), -6% (inactive).
Consider `COc1cc(C2C(C(=O)c3ccc(C)o3)=C(O)C(=O)N2CCc2ccccc2)ccc1O` (stereo not drawn), for which the inhibition is 51.3% (inactive).
The value for `CCOC(=O)c1c(-c2ccc(-c3ccccc3)cc2)csc1NC(=O)CCC(=O)O` was 60.9% (inactive); that for `O=C(O)c1ccc(Cn2c(=S)[nH]c3cc(Cl)ccc3c2=O)cc1` was 94.9% (active).
The value for `CCOc1ccc(C(=O)CCC(=O)Nc2ccncc2)cc1` was 2.23% (inactive).
Take `O=C(Cn1c[n+](CC(=O)c2ccc([N+](=O)[O-])cc2)cn1)c1ccc([N+](=O)[O-])cc1`: the inhibition was -22% (inactive) and 98.8% (active).
The value for `Cc1ccc(CNC(=O)c2ccc3c(c2)S(=O)(=O)c2ccccc2C3=O)cc1` was -10.2% (inactive).
The value for `COC(=O)Cc1ccc(OC(=O)C2CCN(S(=O)(=O)c3ccc(OC)c(OC)c3)CC2)cc1` was -4.72% (inactive); that for `CC(C)c1c(C(=O)N/N=C/c2ccc(-c3ccccc3)cc2)nnn1-c1nonc1N` was -10.7% (inactive); that for `Cc1ccccc1NC(=O)CNc1ccccc1N1CCCCC1` was 87.1% (active).
As for `COc1ccc2c(c1)O/C(=C\c1ccccc1O)C2=O`, the figure is 0.703% (inactive); as for `COc1ccc(-c2nnc(SCC(=O)c3ccc4c(c3)OCCO4)o2)cc1`, 4.53% (inactive); as for `COc1cccc(NCCC(=O)c2cccc([N+](=O)[O-])c2)c1`, 97.4% (active).
For the molecule `CCN(C(=O)CSc1cccc[n+]1[O-])c1ccccc1`, the inhibition was -7.12% (inactive).
The value for `COc1ccccc1CCNC(=O)C(=O)NCCC1CCCCN1S(=O)(=O)c1cccs1` (stereo not drawn) was -56.8% (inactive).
As for `O=C(Nc1ccon1)c1nc[nH]c1C(=O)NCc1ccccc1`, the figure is -9.59% (inactive); as for `Cn1c2ccccc2c(=O)c2c(=O)n(Cc3ccco3)c(COc3ccccc3)nc21`, 96.8% (active); as for `CC(=O)c1sc(NC(=O)CCN2C(=O)C3CC=CCC3C2=O)nc1-c1ccccc1` (stereo not drawn), 1.73% (inactive).
The value for `Cc1ccc(Oc2ccc(N)cc2)cc1` was 98.9% (active); that for `Cn1cc(CCC(=O)N2CCCC(C(=O)c3ccc(C(C)(C)C)cc3)C2)cn1` (stereo not drawn) was -21% (inactive).
As to `O=C(Nc1nnc(-c2ccccc2)o1)c1cccc(S(=O)(=O)N2CCOCC2)c1`, the inhibition is 9.18% (inactive).
The value for `CC(C)c1ccc(/C=C/C(=O)NCCCN2CCOCC2)cc1` was 3.5% (inactive); that for `Cc1ccc(-c2nc(CS(=O)CC(=O)NC3CCCC3)c(C)o2)cc1` (stereo not drawn) was 99.1% (active); that for `COc1ccc(NC(=O)N(C)C[C@H]2Oc3ccc(NC(=O)C4CC4)cc3C(=O)N([C@H](C)CO)C[C@@H]2C)cc1` was -0.429% (inactive).
As for `CC(C)c1ccc(NC(=O)NC2CCCCC2)cc1`, the figure is -0.723% (inactive); as for `c1nnc2c3c4c(sc3ncn12)CCC4`, 45.2% (inactive).
The value for `COc1ccc(C(=NN)c2ccc(OC)cc2)cc1` was 0.931% (inactive); that for `COc1ccc(C(=O)CSc2nnc(COc3ccccc3)n2Cc2ccco2)cc1` was 13.2% (inactive).
As to `Cc1cc(C)c(S(=O)(=O)N2CCC(C(=O)OCc3c(C)noc3C)CC2)c(C)c1`, the inhibition is -4.27% (inactive).
The value for `COc1cc(/C=N/NC(=O)CNC(=O)c2ccncc2)ccc1OC(C)=O` was 40.7% (inactive); that for `CC(C)NC(=O)NC(=O)COC(=O)c1ccc(NC(=O)CC#N)cc1` was 98.6% (active).
The value for `COc1cccc(-c2nn(-c3ccccc3)cc2/C=C(\C#N)C(=O)NCCCn2ccnc2)c1` was -6.12% (inactive).
The value for `O=C(COc1ccccc1F)NNC(=O)c1cc(Br)ccc1Cl` was -9.96% (inactive); that for `CCCCNC(=O)Nc1c(C)cc(SC#N)cc1C` was 96.7% (active).
For the molecule `CC(OC(=O)CCC(=O)c1ccccc1)C(=O)Nc1ccc(F)cc1` (stereo not drawn), the inhibition is -4.58% (inactive).
As for `CCCc1cc(=O)[nH]c(SCC(=O)Nc2ccc(S(=O)(=O)N3CCCC3)cc2)n1`, the figure is -1.58% (inactive).
The value for `COc1ccccc1C(=O)NCCC(=O)NC(C)CCc1ccccc1` (stereo not drawn) was -10.1% (inactive); that for `Cn1c(SCC(=O)N/N=C/c2ccc(O)c(O)c2)nc2ccccc21` was 98.9% (active).
The value for `Oc1ccc(/C=N/Nc2nc(-c3ccccc3F)nc3ccccc23)c(O)c1` was 6.31% (inactive); that for `CCC1=Nc2cc(C(=O)NCCN3CCCC3)ccc2Sc2ccc(C)cc21` was -17.3% (inactive); that for `NS(=O)(=O)c1cccc(NC(=O)COC(=O)c2cc([N+](=O)[O-])ccc2N2CCCC2)c1` was -0.799% (inactive).
For the molecule `CCCCCCc1ccc(O)cc1O`, the inhibition is 84.4% (active).
The value for `CSc1ccc(/C=C2\NC(=O)NC2=O)cc1` was 4.58% (inactive); that for `CC(OC(=O)c1c(F)cccc1F)C(=O)NCCC1=CCCCC1` (stereo not drawn) was -6.45% (inactive); that for `CCC(=O)N1CCc2cc(S(=O)(=O)CCC(=O)N3CCN(c4ccccc4F)CC3)ccc21` was 5.15% (inactive).
Take `O=C(CCl)NNc1cccc(Cl)n1`: the inhibition was 98.1% (active).
As for `Cc1cc(C(=O)OC(C)C(=O)NC2CCCCC2C)c(C)o1` (stereo not drawn), the figure is 2.82% (inactive); as for `COc1ccc(CNc2nc3c(c(=O)[nH]c(=O)n3C)n2Cc2ccccc2)cc1`, -2.89% (inactive).
The value for `CCN(C(=O)COC(=O)C1CCN(S(=O)(=O)c2ccc(C)c(C)c2)CC1)C1CCS(=O)(=O)C1` (stereo not drawn) was -10.6% (inactive); that for `Cc1ccc(-c2nnc(Nc3ccc(C(=O)N(C)C)cc3)c3ccccc23)cc1S(N)(=O)=O` was -2.47% (inactive).
As for `C=C1c2cc(CC)ccc2NC(=O)N1c1ccc(C)cc1`, the figure is 96.2% (active); as for `CCOc1ccccc1N=C1NC(=O)CS1`, -4.82% (inactive).
As to `O=C(CSCC(=O)Nc1cccc([N+](=O)[O-])c1)Nc1ccccc1`, the inhibition is -3.46% (inactive).
As for `CCC(C)Cn1c(O)cc2nn(-c3nc4ccccc4s3)c(=O)c-2c1C` (stereo not drawn), the figure is 98.9% (active).
Regarding `COc1ccc(CC(=O)OC(C)C(=O)Nc2ccc(S(N)(=O)=O)cc2)cc1` (stereo not drawn), the inhibition was -3.25% (inactive).
As for `O=C(Nc1ccccc1Cl)/C(Cl)=C(\Cl)S(=O)c1ccccc1` (stereo not drawn), the figure is 97.6% (active).
The value for `COc1cc(OC)nc(NC(=O)CCl)n1` was 6.07% (inactive).
As for `COc1ccc(S(=O)(=O)Nc2cc(C)on2)cc1NC(C)=O`, the figure is -7.72% (inactive); as for `CCOC(=O)c1sc(=NC(=O)c2ccc(Br)cc2)n(C)c1C`, -3.96% (inactive); as for `Cc1ccc(NC2(C#N)C(=O)Nc3ccccc32)cc1` (stereo not drawn), 97.6% (active).
In the case of `S=c1[nH]nc(Nc2ccccc2)s1`, the inhibition was 98.6% (active).
As for `O=C(Nc1ccccc1C(=O)O)c1ccc(N2C(=O)C3CC=CCC3C2=O)cc1` (stereo not drawn), the figure is 2.58% (inactive); as for `O=C(CN1CCN(c2cccc(Cl)c2)CC1)Nc1ccc(S(=O)(=O)N2CCOCC2)cc1`, -14.5% (inactive).
Regarding `COc1ccccc1-c1sc2ccccc2c1C#CC1(O)CCCCC1`, the inhibition was -3.52% (inactive).
Regarding `COc1ccc(CC(=O)NC(C)CCc2ccccc2)cc1` (stereo not drawn), the inhibition was -14.5% (inactive).
As for `C=CC[C@@H](CC(=O)N[C@H](CO)Cc1ccccc1)C(=O)N[C@H](C)COC(=O)[C@@H](CC=C)Cc1ccc(F)cc1`, the figure is 2.31% (inactive).
The value for `Cc1cccc(CSc2nnc(C)c(=O)n2N)c1` was -4.99% (inactive).
As for `CC1CCCC(NC(=O)c2cccc(N3CCCC3=O)c2)C1C` (stereo not drawn), the figure is 0.109% (inactive); as for `CCCOC(=O)Nc1sc2c(c1C(=O)OCC)CCC2`, 46.6% (inactive).
For the molecule `Cc1nnc(SCc2cccc(Cl)c2)n(N)c1=O`, the inhibition was -0.251% (inactive).
`COc1ccc(C(=O)OCC(=O)c2cc(C)n(CC3CCCO3)c2C)cc1[N+](=O)[O-]` (stereo not drawn): the inhibition was -3.78% (inactive).
As to `CCN(CC(=O)Nc1ccccc1C(F)(F)F)C(=O)C1CCN(C(=O)Nc2ccccc2)CC1`, the inhibition was 8.41% (inactive).
As for `Nc1cccc(CCc2nc3ccccc3[nH]2)c1`, the inhibition is 1.01% (inactive).
As for `CCOC(=O)c1ccc(-n2c(CCC(=O)O)ccc2-c2ccccc2)cc1`, the figure is 6.43% (inactive); as for `COC(=O)c1c(NC(=O)c2cccs2)sc2c1CCCC2`, -1.37% (inactive).
For `O=C(COC(=O)CN1C(=O)C2CCCCC2C1=O)Nc1ccc(F)c(F)c1F` (stereo not drawn), the inhibition is -5.29% (inactive).
As for `COCCCn1c(SCC(=O)Nc2ccccc2)nnc1-c1ccncc1`, the figure is -6.22% (inactive).
As for `COC(=O)c1cccc(C(=O)N2CCCC(Nc3ccc4c(c3)OCCO4)C2)c1` (stereo not drawn), the figure is 93.9% (active).
As for `CN(Cc1ccccc1)C(=O)COC(=O)/C=C/c1ccc2c(c1)OCO2`, the figure is 0.927% (inactive); as for `COc1ccc(CCNc2cc(N3CCN(C(=O)c4ccccc4OC)CC3)ccc2[N+](=O)[O-])cc1OC`, -7.83% (inactive); as for `Cc1ccc(C)c2c1cc(C)c1nnc(SCC(=O)Nc3cccc(C(=O)O)c3)n12`, 3.23% (inactive).
With `O=C1C=CN2CCCC2CC1` (stereo not drawn), the inhibition was -8.59% (inactive).
As for `Cc1cc(Nc2ccc(Cl)cc2)nc(N2CCOCC2)n1`, the figure is -2.6% (inactive); as for `CC1(C)CC[C@]2(C(=O)O)CC[C@]3(C)C(=CCC4[C@@]5(C)CC[C@H](O)C(C)(C)C5[C@H](O)C[C@]43C)[C@@H]2C1` (stereo partly drawn), -9.76% (inactive).
